Compound activity: PubChem, National Center for Advancing Translational Sciences (NCATS)
This is a sample that favours compounds with a hit; in the whole collection about 11% have one here.
NIH3T3 tox: kills NIH 3T3 cells; 94,000 compounds, 4.3% hits; NIH 3T3 viability, CellTiter-Glo ATP luminescence, 48-72 h; Potency, µM (doses to about 96.7 µM), without a hit: at the top dose activity change, negative = cytotoxicity, usual class: inhibitors; also: nearly all actives have a fitted effect of over 55% in size
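Viability of NIH 3T3 cells after 48 or 72 hr compound treatment at 37 °C was assessed by CellTiter-Glo, with luminescence imaged following a 10 min room-temperature step.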
Luciferase inh: Photinus pyralis luciferase inhibition | P08659 | purified P. pyralis luciferase, luminescence, biochemical | Potency, µM (top dose mostly 115 µM), most hits filed as inhibitors | 76,000 compounds, 2.5% hits | AID 1347043; also: nearly all actives have a fitted effect of over 65% in size
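Purified P. pyralis luciferase (10nM final) in 50mM Tris acetate pH 7.5, 10mM Mg acetate, 0.01% Tween-20, 0.05% BSA with 10uM D-luciferin and 10uM ATP. Compounds titrated qHTS. Luminescence imaged on CCD.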
HEK cytotox: kills HEK 293 cells; HEK 293 viability, ATP luminescence (CellTiter-Glo), 48-72 h; Potency, µM (top dose mostly 115 µM), for the others: at the highest dose activity change, negative = cytotoxicity, actives largely listed as inhibitors; 94,000 compounds, 6.6% hits; also: nearly all actives have a fitted effect of over 60% in size
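250 HEK 293 cells/well; compound by pintool; incubated 48 or 72 hr at 37 degree Celsius; CellTiter-Glo added, 10 min RT, luminescence imaged.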
NPR1 antag: antagonists of human natriuretic peptide receptor Npr1 | P16066 | AID 1347048 | 76,000 compounds, 1.6% hits | Potency, µM (highest dose often 46.3 µM), inactives show at the highest dose activity change, negative = inhibition, usual class: inhibitors | HEK293 hNpr1 GloSensor cGMP, ANP-stimulated luminescence; calls by dose curve; also: nearly all actives have a fitted effect of over 60% in size
Target sequence (P16066 whole entry, looked up): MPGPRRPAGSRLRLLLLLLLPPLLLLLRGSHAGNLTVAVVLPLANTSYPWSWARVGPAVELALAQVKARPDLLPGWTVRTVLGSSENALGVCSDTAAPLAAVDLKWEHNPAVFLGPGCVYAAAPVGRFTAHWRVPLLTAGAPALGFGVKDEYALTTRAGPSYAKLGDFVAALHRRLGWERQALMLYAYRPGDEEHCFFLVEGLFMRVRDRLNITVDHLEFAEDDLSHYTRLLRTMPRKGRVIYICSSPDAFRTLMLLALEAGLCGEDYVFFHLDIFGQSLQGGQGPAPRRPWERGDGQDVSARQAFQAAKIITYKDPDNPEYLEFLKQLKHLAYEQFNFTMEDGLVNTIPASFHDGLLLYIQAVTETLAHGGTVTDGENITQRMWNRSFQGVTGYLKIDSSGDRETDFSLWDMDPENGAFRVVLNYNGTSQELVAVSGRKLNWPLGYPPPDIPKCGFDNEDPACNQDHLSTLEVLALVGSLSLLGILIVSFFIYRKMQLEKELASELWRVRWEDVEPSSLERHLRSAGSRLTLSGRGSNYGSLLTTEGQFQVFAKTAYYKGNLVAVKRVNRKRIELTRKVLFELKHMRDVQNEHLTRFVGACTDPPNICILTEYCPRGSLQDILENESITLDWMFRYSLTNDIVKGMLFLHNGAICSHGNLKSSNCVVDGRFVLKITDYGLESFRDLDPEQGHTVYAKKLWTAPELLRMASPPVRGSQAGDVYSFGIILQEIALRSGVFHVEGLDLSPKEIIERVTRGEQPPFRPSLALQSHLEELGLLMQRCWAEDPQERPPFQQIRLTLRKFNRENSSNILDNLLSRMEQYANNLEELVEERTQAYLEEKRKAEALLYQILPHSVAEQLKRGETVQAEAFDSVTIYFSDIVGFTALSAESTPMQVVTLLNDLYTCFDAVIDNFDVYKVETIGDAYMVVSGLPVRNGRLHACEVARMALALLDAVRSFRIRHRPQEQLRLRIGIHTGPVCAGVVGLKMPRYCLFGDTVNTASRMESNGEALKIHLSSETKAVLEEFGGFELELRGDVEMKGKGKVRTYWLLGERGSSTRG
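Compound pre-incubated 30 min at room temperature on GloSensor-loaded HEK293 cells stably carrying hNpr1 and the pGS-40F cGMP biosensor. Stimulation uses hNppA at 0.1 nM final; luminescence is taken at baseline and 20 min post-agonist.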
* marks the source's active call; other numbers are inactive results; i = inactive; ? = inconclusive; nt = not tested or not shown; [ ] = another dose, or the depositor's remark. Unless noted, calls follow the shape of the dose curve; as a rule, active = well fitted curve in the direction sought with a large enough effect; inconclusive = small, poorly fitted or top-dose-only effect, or another doubt; inactive = no such curve, though single readings can be large; an effect the other way counts as inactive or inconclusive. % is scaled to controls: 0 for no effect and ±100 for the full control effect; potency is read from the fitted curve at half-maximal effect.

SMILES	NIH3T3 tox	Luciferase inh	HEK cytotox	NPR1 antag
Cc1nc(-c2ccccc2)cc([C@H]2CN3CC[C@H]2C[C@@H]3CNC(=O)c2cccs2)n1	?	i	71µM*	-3%[70.6 µM]
Cc1ccc(CN2C[C@@H]3C(C(N)=O)=NO[C@@H]3C2)nc1	112µM*	i	-9%[230 µM]	8%[70.6 µM]
O=C(c1cccs1)N1[C@H]2CC[C@@H]1c1cnc(-c3ccc(F)cc3)nc1C2	?	?	?	11µM*
C=C[C@H]1CN2CC[C@H]1C[C@@H]2CNC(=O)Nc1ccc(C(C)(C)C)cc1	35µM*	i	32µM*	5%[70.6 µM]
CC(C)CN1Cc2ccccc2-n2ccnc2C12CCN(C(=O)C(C)C)CC2	-22%	i	?	-3%
CN1CCN(C(=O)Cc2c[nH]c3ncc(-c4ccsc4)cc23)CC1	89µM*	?	-10%[172 µM]	7%[70.6 µM]
C#C[C@H]1CN2CC[C@H]1C[C@@H]2CNC(=O)Nc1cc(OC)cc(OC)c1	?	i	-15%[172 µM]	0%[70.6 µM]
COc1ccc(CC(=O)N2CC3(CCN(C)CC3)c3cc(OC)c(OCc4ccccc4)cc32)cc1	?	i	32µM*	6%
COc1cc2c(cc1CCc1ccccc1)N(C(=O)C(C)C)CC21CCN(C(C)=O)CC1	-98%[138 µM]	i	89µM*	4%[70.6 µM]
Cn1nc(C2CCCCC2)cc1[C@H]1CN2CC[C@H]1C[C@@H]2CNC(=O)Nc1cccc(C#N)c1	?	i	?	-8%
CCNC(=O)NC[C@H]1C[C@@H]2CCN1C[C@@H]2c1cc(-c2ccccc2)nc(C)n1	?	i	?	2%[70.6 µM]
CCOC(=O)[C@H]1CN(C(=O)/C=C/c2ccccc2)[C@]2(C)C(=O)N(C)c3ccccc3[C@H]12	-20%[46.1 µM]	nt	?	nt
Cn1nc(-c2ccc3ccccc3c2)cc1[C@H]1CN2CC[C@H]1C[C@@H]2CNC(=O)N1CCOCC1	?	i	?	0%
Cc1nc(-c2ccc(C(F)(F)F)cc2)cc([C@H]2CN3CC[C@H]2C[C@@H]3CNS(C)(=O)=O)n1	40µM*	i	?	1%
CN1CCN(C[C@H]2CN3CC[C@H]2C[C@@H]3CNC(=O)Nc2ccccc2)CC1	?	i	4%[172 µM]	4%[70.6 µM]
CCC(CC)c1cc([C@H]2CN3CC[C@H]2C[C@@H]3CO)nc(-c2ccncc2)n1	112µM*	i	112µM*	-28%[70.6 µM]
O=C(Cc1ccc(F)cc1Cl)N1C[C@H]2CC[C@@H]1CN(Cc1cccnc1)C2	-29%	i	35µM*	?
COc1ccc(-c2cc([C@H]3CN4CC[C@H]3C[C@@H]4CNC(=O)c3cccs3)nc(C)n2)cc1OC	?	i	?	0%
CN(C)c1ccc(C(=O)NC[C@H]2C[C@@H]3CCN2C[C@@H]3CN(C)c2ccccc2)cc1	?	i	?	-6%[70.6 µM]
CCC(CC)c1cc([C@H]2CN3CC[C@H]2C[C@@H]3CNC(=O)c2cccs2)nc(-c2ccncc2)n1	22µM*	i	?	?
CCOC(=O)[C@H]1CN(C(=O)OCC)[C@]2(C)C(=O)Nc3ccccc3[C@H]12	?	nt	-22%	nt
CC(C)NC(=O)OC[C@H]1C[C@@H]2CCN1C[C@@H]2c1cc(-c2ccc3ccccc3c2)nn1C	28µM*	40µM*	28µM*	-25%[70.6 µM]
CC(C)CN1Cc2ccccc2-n2ccnc2C12CCN(C(=O)c1ccoc1)CC2	?	i	?	-21%
COc1cc2c(cc1OCc1ccccc1)N(C(=O)c1cccc(N(C)C)c1)CC21CCN(C)CC1	11µM*	i	?	3%
COc1ccc2c(c1)C1(CCN(S(=O)(=O)c3ccc(Cl)cc3)C1)C(=O)N2C (stereo unspecified)	-29%	i	50µM*	-14%
SMILES	NIH3T3 tox	Luciferase inh	HEK cytotox	NPR1 antag
O=C(N1CCCC1)N1C2CCC1CN(Cc1cccnc1)C2	-22%	nt	-27%	nt
Cc1nc(-c2ccc(N(C)C)cc2)cc([C@H]2CN3CC[C@H]2C[C@@H]3CNC(=O)c2ccco2)n1	?	?	?	-3%
COc1ccc2c(c1)C1(CCN(C(=O)C(C)(C)C)C1)C(=O)N2C (stereo unspecified)	-12%	i	?	-7%
COCCNC(=O)N1CCC2(C1)C(=O)N(C)c1ccc(OC)cc12 (stereo unspecified)	5%	i	1%	-2%
O=C(N1[C@H]2CC[C@@H]1c1cnc(-c3ccc(F)cc3)nc1C2)C1(c2ccccc2)CC1	?	i	?	-18%
Cc1ccc(C(=O)N2CCC3(CC2)c2nccn2-c2ccccc2CN3CC(C)C)cc1F	35µM*	i	35µM*	-20%
Cc1noc(C)c1CC(=O)N1[C@H]2CC[C@@H]1c1cnc(-c3ccc(F)cc3)nc1C2	?	i	?	-16%
COc1cncc(-c2cc3c(cc2OC)C2(CCN(C(C)=O)CC2)C(=O)N3)c1	32µM*	i	-15%[172 µM]	0%[70.6 µM]
CC(C)CCN(C1CCNCC1)C1CCOCC1	-3%	i	-15%	2%
CCOC(=O)[C@H]1CN(C(=O)NCc2ccccc2)[C@]2(C)C(=O)N(CC(=O)N(C)C)c3ccccc3[C@H]12	?	nt	i	nt
Cn1nc(C2CCCCC2)cc1[C@H]1CN2CC[C@H]1C[C@@H]2CO	?	i	?	0%[70.6 µM]
Cc1nc(-c2cccs2)cc([C@H]2CN3CC[C@H]2C[C@@H]3CNS(=O)(=O)c2ccccc2)n1	20µM*	i	28µM*	-8%
COc1cc2c(cc1OC1CCCC1)NC(=O)C21CCN(Cc2ccccc2O)CC1	22µM*	i	40µM*	-20%[70.6 µM]
COc1cc2c(cc1Oc1ccccc1)NC(=O)C21CCN(CC2CC2)CC1	45µM*	i	?	-2%[70.6 µM]
Cc1ccc(C(=O)NC[C@H]2C[C@@H]3CCN2C[C@@H]3c2cc(-c3cccs3)nn2C)cc1	112µM*	i	?	2%[70.6 µM]
COc1cc2c(cc1Oc1ccccc1)NC(=O)C21CCN(C(=O)c2ccnn2C)CC1	?	i	71µM*	?
CC(=O)NC[C@H]1C[C@@H]2CCN1C[C@@H]2c1cc(-c2ccc3ccccc3c2)nn1C	32µM*	?	56µM*	3%[70.6 µM]
Cc1nc(-c2ccco2)cc([C@H]2CN3CC[C@H]2C[C@@H]3CNC(=O)C2CCCCC2)n1	?	i	?	?
Cc1nc(-c2cccs2)cc([C@H]2CN3CC[C@H]2C[C@@H]3CO)n1	16µM*	i	-106%[172 µM]	2%[70.6 µM]
CCc1cnc(N2CCC3(CC2)C(=O)Nc2cc(Oc4ccccc4)c(OC)cc23)nc1	40µM*	i	45µM*	-16%[70.6 µM]
COc1ccc2c(c1)C1(CCN(C(=O)Nc3cccc(C)c3)C1)C(=O)N2C (stereo unspecified)	-7%	i	-16%	-8%
